Results published in PubChem BioAssay.
Where “and” joins values, the source holds several entries; their conditions need not be identical. Identical values can stand only once. A structure can be active in one record and inactive in another. Calls of active or inactive are those of the source. Unless noted, no stated cut-off is given here; in the data, active means inhibition above about 80%; inactive means the rest.

Tests used:
[1] = LFS_MB_P medulloblastoma growth inhibition, cell-based, chromothripsis tumors, cisplatin or BGB combos (AID 1671449); conditions: LFS_MB_P medulloblastoma cells;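 further: cells exposed for 96 hours; 0% = vehicle DMSO and 100% = killing by high DMSO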
[2] = HDN33 neuroblastoma growth inhibition, cell-based, chromothripsis tumors, cisplatin or BGB combos (AID 1671450); conditions: HDN33 neuroblastoma cells, stronger effect = higher value;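 further: cells exposed to compound for four days; 0% = vehicle DMSO and 100% = cell killing by high DMSO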
[3] = ICB984 medulloblastoma cell growth inhibition, synergistic combos for chromothripsis tumors, cisplatin or BGB combos (AID 1671451; call rule not given here;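 further: cells exposed for 96 hours before readout; 0% = vehicle DMSO and 100% = killing by high DMSO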); conditions: ICB984 medulloblastoma cells, drug combinations, stronger effect = higher value
[4] = LFS_MB_1R medulloblastoma cell growth inhibition, synergistic combos for chromothripsis tumors, cisplatin or BGB combos (AID 1671452); conditions: LFS_MB_1R medulloblastoma cells, stronger effect = higher value;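 further: cells exposed for 96 hours before readout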
[5] = HTB85 osteosarcoma cell growth inhibition, synergistic combos for chromothripsis tumors, BGB or cisplatin IC20 combos (AID 1671453); conditions: HTB85 osteosarcoma cells, drug combinations, stronger effect = higher value;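 further: cells exposed for 96 hours before readout; 0% = vehicle DMSO and 100% = high DMSO killing control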
[6] = CRL2098 osteosarcoma cell growth inhibition, synergistic combos for chromothripsis tumors, BGB or cisplatin IC20 combos (AID 1671454); conditions: CRL2098 osteosarcoma cells, drug combinations, stronger effect = higher value;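 further: cells exposed for 96 h before readout; 0% = vehicle DMSO and 100% = killing by high DMSO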
[7] = HD-MB03 medulloblastoma cell growth inhibition, synergistic combos for chromothripsis tumors, BGB or cisplatin IC20 combos (AID 1671455; in the data active means inhibition above about 83%;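 further: 0% = vehicle DMSO and 100% = high DMSO as cytotoxic control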); conditions: HD-MB03 medulloblastoma cells, stronger effect = higher value
[8] = UWB1.289 ovarian carcinoma cell growth inhibition, synergistic combos for chromothripsis tumors, BGB or cisplatin combos (AID 1671456); conditions: UWB1.289 ovarian carcinoma cells, stronger effect = higher value;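 further: cells exposed to compound for four days; 0% = vehicle DMSO and 100% = killing by high DMSO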
[9] = LFS_MB_2R medulloblastoma cell growth inhibition, synergistic combos for chromothripsis tumors, cisplatin combos (AID 1671457); conditions: LFS_MB_2R medulloblastoma cells, stronger effect = higher value;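 further: cells exposed to compound for four days before readout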
[10] = MDA-MB-436 breast carcinoma cell growth inhibition, synergistic combos for chromothripsis tumors, BGB or cisplatin combos (AID 1671458; call rule not given here;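 further: cells exposed for 96 hours; 0% = vehicle DMSO and 100% = killing by high DMSO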); conditions: MDA-MB-436 breast carcinoma growth inhibition, drug combinations, stronger effect = higher value
[11] = UWB1.289_BRCA1 ovarian cancer growth, cell-based, BGB or cisplatin combinations (AID 1671459); conditions: UWB1.289 BRCA1 ovarian carcinoma, drug combinations, stronger effect = higher value
[12] = human astrocyte viability loss, single and combined drugs, cytotoxicity control for chromothriptic childhood tumor combination screen, cell-based, BGB or cisplatin IC20 combos (AID 1671460); conditions: Human astrocytes, drug combinations, stronger effect = higher value;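 further: cells exposed to compounds for 96 hours before viability readout; 0% = vehicle and 100% = killing control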
[13] = growth inhibition of BT084 medulloblastoma cells, cell-based, ICGC_MB145, cisplatin and BGB IC40 combos (AID 1671461); conditions: drug combinations, stronger effect = higher value;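 further: cells exposed to drugs for 96 hours; 0% = vehicle DMSO and 100% = high DMSO full killing control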
[14] = growth inhibition of RCMB18 medulloblastoma cells, cell-based, cisplatin and BGB IC40 combos (AID 1671462); conditions: stronger effect = higher value;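 further: cells exposed to compound for four days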
[15] = growth inhibition of CRL1545 osteosarcoma cells, cell-based, cisplatin and BGB IC20 combos (AID 1671464); conditions: stronger effect = higher value;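 further: cells exposed to compound for 96 hours before readout; 0% = vehicle DMSO and 100% = high DMSO killing control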
[16] = at 0.5 µM, stronger effect = higher value
[17] = measured here: combination with BGB IC20, at 0.005 µM
[18] = measured here: combination with BGB IC40, at 0.005 µM
[19] = measured here: combination with BGB IC40, at 0.05 µM
[20] = measured here: combination with cisplatin, at 0.5 µM, stronger effect = higher value
[21] = measured here: combination with cisplatin, at 5 µM, stronger effect = higher value
[22] = measured here: with BGB IC20 combination, at 0.5 µM
[23] = measured here: with cisplatin IC20 combination, at 0.5 µM
[24] = measured here: 5 uM single agent, at 5 µM
[25] = measured here: combination with cisplatin, at 0.5 µM
[26] = measured here: combination with cisplatin, at 5 µM
[27] = measured here: with BGB IC20, at 0.5 µM
[28] = measured here: with BGB IC20, at 5 µM
[29] = measured here: with cisplatin IC20, at 0.5 µM
[30] = measured here: with cisplatin IC20, at 5 µM
[31] = measured here: combination with BGB at IC20, at 0.5 µM
[32] = measured here: combination with cisplatin at IC20, at 0.5 µM
[33] = measured here: combo with BGB at IC20, at 0.5 µM
[34] = measured here: combo with cisplatin at IC20, at 0.5 µM
[35] = measured here: inhibition with BGB combination, at 0.05 µM
[36] = measured here: inhibition with cisplatin combination, at 0.05 µM
[37] = measured here: BGB combination, at 0.5 µM
[38] = measured here: BGB combination, at 5 µM
[39] = measured here: cisplatin combination, at 0.5 µM
[40] = measured here: cisplatin combination, at 5 µM
[41] = BGB combination, concentration series, at 5 µM
[42] = cisplatin combination, concentration series, at 5 µM
[43] = measured here: combo with BGB IC20, at 0.5 µM
[44] = measured here: combo with cisplatin IC20, at 0.5 µM
[45] = cisplatin combination, at 0.5 µM
[46] = measured here: BGB IC40 combination 0.05 uM, at 0.05 µM

CCC1(O)C(=O)OCc2c1cc1n(c2=O)Cc2cc3c(CN(C)C)c(O)ccc3nc2-1 (stereo not drawn)
inhibition [1, 16]: -7.42% (inactive) and 3.72% (inactive) and -2.55% (inactive)
inhibition [1, 17]: -2.96% and 0.821% and -23.7%
inhibition [1, 18]: -28.9% and -14.4% and -12.5%
inhibition [1, 19]: -8.3% and -3.25% and -7.46%
inhibition [1, 20]: 36.9% and 49.4% and -21.3%
inhibition [1, 21]: 93.3% and 91.7% and 75.9%
inhibition ([2]; BGB combo, at 5 µM): 96.4% and 97.1% and 98.1%
inhibition ([2]; at 0.5 µM): 83.1% (active) and 85.8% (active) and 82.9% (active)
inhibition ([2]; cisplatin combo, at 5 µM): 97.1% and 98% and 96.8%
inhibition [2, 22]: 87% and 85.5% and 88%
inhibition [2, 23]: 75.5% and 82.8% and 74.8%
inhibition ([2]; single agent, at 5 µM): 95.8% and 96% and 97%
inhibition ([3]; BGB IC20 combo, at 0.005 µM): 1.19% and -8.91% and -7.41%
inhibition ([3]; BGB IC40 combo, at 0.005 µM): -10.3% and 15% and 31.5%
inhibition ([3]; BGB IC40 combo, at 0.05 µM): 86.5% and 95.6% and 93.6%
inhibition ([3]; at 0.5 µM): -27.8% (inactive) and -43.8% (inactive) and -21.6% (inactive)
inhibition ([3]; cisplatin combo, at 0.05 µM): 86% and 95.5% and 93.6%
inhibition ([3]; cisplatin combo, at 0.5 µM): -32.3% and -49.7% and -34.5%
inhibition ([3]; cisplatin combo, at 5 µM): -21.2% and -33.4% and -10.9%
inhibition [3, 24]: -12.3% and -23.2% and -4.56%
inhibition ([4]; at 0.5 µM): 47.7% (inactive) and 43.3% (inactive) and 58.9% (inactive)
inhibition [4, 19]: 10.2% and -20.8% and 4.16%
inhibition [4, 25]: 82.2% and 88% and 73.7%
inhibition [4, 26]: 88.7% and 77.4% and 94.2%
inhibition ([5]; at 0.5 µM): 96.9% (active) and 98% (active) and 97.5% (active)
inhibition [5, 27]: 96.8% and 97.1%
inhibition [5, 28]: 97.9% and 97.6% and 98.3%
inhibition [5, 29]: 95.9% and 98.1% and 97.3%
inhibition [5, 30]: 99.6% and 99.8%
inhibition ([5]; single agent, at 5 µM): 99.8%
inhibition ([6]; at 0.5 µM): 65.1% (inactive) and 60.8% (inactive) and 61.1% (inactive)
inhibition [6, 31]: 71% and 76.8% and 68.6%
inhibition [6, 32]: 64.4% and 48.3%
inhibition ([7]; at 0.5 µM): 98% (active) and 98.7% (active) and 97.9% (active)
inhibition [7, 33]: 98% and 98.7% and 98.4%
inhibition [7, 34]: 97.6% and 98.6% and 97.2%
inhibition ([8]; at 0.5 µM): 77% (inactive) and 79.8% (inactive) and 77.4% (inactive)
inhibition [8, 35]: 19.5% and 12.5% and 11.3%
inhibition [8, 36]: 13.4% and 13.9% and 19.4%
inhibition ([9]; at 0.5 µM): -1.34% (inactive) and 9.72% (inactive) and -3.02% (inactive)
inhibition [9, 25]: 29.4% and 18.3% and 22.7%
inhibition [9, 26]: 72.5% and 69.7% and 68.5%
inhibition ([10]; at 0.5 µM): 69.2% (inactive) and 68.2% (inactive) and 67.8% (inactive)
inhibition [10, 37]: 61.3% and 61.9% and 60.6%
inhibition [10, 38]: 65.7% and 71.1% and 67.8%
inhibition [10, 39]: 72.6% and 68.5% and 65.5%
inhibition [10, 40]: 82% and 77.6% and 79.6%
inhibition [11, 41]: 103% and 101% and 96.7%
inhibition ([11]; at 0.5 µM): 82.6% (active) and 85.9% (active) and 82.4% (active)
inhibition [11, 42]: 113% and 107% and 110%
inhibition ([12]; at 0.5 µM): 64.5% (inactive) and 68.3% (inactive) and 55.5% (inactive)
inhibition [12, 43]: 69.2% and 71.9% and 60.5%
inhibition [12, 44]: 49.5% and 56.1% and 33.1%
inhibition ([13]; at 0.5 µM): 1.98% (inactive) and 4.12% (inactive) and -13.3% (inactive)
inhibition [13, 45]: 37.8% and 38.2% and 36.1%
inhibition ([13]; cisplatin combination, at 5 µM): 37.9% and 28.6% and 20.5%
inhibition [13, 46]: -16.5% and -30.7% and -23.7%
inhibition ([13]; single agent, at 5 µM): -16% and -5.69% and -15.3%
inhibition ([14]; at 0.5 µM): 11.7% (inactive) and 6.99% (inactive) and 15.6% (inactive)
inhibition ([14]; cisplatin combo, at 5 µM): 82.3% and 73.1% and 75.9%
inhibition ([14]; measured here: BGB IC40 combination, at 0.05 µM): -8.83% and -28.2% and -20.8%
inhibition [14, 25]: 55.7% and 30% and 38.3%
inhibition ([14]; single agent, at 5 µM): 22.6% and 40.2% and 40.4%
inhibition ([15]; at 0.5 µM): 78.9% (inactive) and 88.5% (active) and 81.8% (active)
inhibition [15, 22]: 91% and 95% and 93.8%
inhibition [15, 23]: 72.9% and 85.2% and 75.9%
inhibition ([15]; single agent, at 0.05 µM): 35.3% and 52% and 56.4%
inhibition ([15]; single agent, at 5 µM): 99.6% and 99.9% and 99.7%

CCC(C)C(=O)OC1CC(C)C=C2C=CC(C)C(CCC3CC(O)CC(=O)O3)C21 (stereo not drawn)
inhibition [1, 16]: -40.1% (inactive)
inhibition [1, 17]: -11.8%
inhibition [1, 18]: -21.9%
inhibition [1, 19]: -1.78%
inhibition [1, 20]: -46.1%
inhibition [1, 21]: -44.5%
inhibition ([2]; BGB combo, at 5 µM): 63.1%
inhibition ([2]; at 0.5 µM): 21.8% (inactive)
inhibition ([2]; cisplatin combo, at 5 µM): 52.4%
inhibition [2, 22]: 26.6%
inhibition [2, 23]: 11.5%
inhibition ([2]; single agent, at 5 µM): 65.1%
inhibition ([3]; BGB IC20 combo, at 0.005 µM): 0.285%
inhibition ([3]; BGB IC40 combo, at 0.005 µM): 16.8%
inhibition ([3]; BGB IC40 combo, at 0.05 µM): 20.5%
inhibition ([3]; at 0.5 µM): -5.66% (inactive)
inhibition ([3]; cisplatin combo, at 0.05 µM): 20.5%
inhibition ([3]; cisplatin combo, at 0.5 µM): -11.6%
inhibition ([3]; cisplatin combo, at 5 µM): -5.67%
inhibition [3, 24]: -12.3%
inhibition ([4]; at 0.5 µM): 22% (inactive)
inhibition [4, 19]: -11%
inhibition [4, 25]: 12.3%
inhibition [4, 26]: 12%
inhibition ([5]; at 0.5 µM): -1.62% (inactive)
inhibition [5, 27]: -18.6%
inhibition [5, 28]: 74.3%
inhibition [5, 29]: -1.27%
inhibition [5, 30]: 74.6%
inhibition ([5]; single agent, at 5 µM): 73.5%
inhibition ([6]; at 0.5 µM): -29.5% (inactive)
inhibition [6, 31]: -33%
inhibition [6, 32]: -19.4%
inhibition ([7]; at 0.5 µM): 30.1% (inactive)
inhibition [7, 33]: 26.5%
inhibition [7, 34]: 26.8%
inhibition ([8]; at 0.5 µM): 5.25% (inactive)
inhibition [8, 35]: -16.1%
inhibition [8, 36]: 5.33%
inhibition ([9]; at 0.5 µM): -20.3% (inactive)
inhibition [9, 25]: -23.3%
inhibition [9, 26]: -7.2%
inhibition ([10]; at 0.5 µM): -16.4% (inactive)
inhibition [10, 37]: -18.4%
inhibition [10, 38]: -6.45%
inhibition [10, 39]: -23%
inhibition [10, 40]: 8.95%
inhibition [11, 41]: 23.4%
inhibition ([11]; at 0.5 µM): 3.85% (inactive)
inhibition [11, 42]: 29.3%
inhibition ([12]; at 0.5 µM): -9.68% (inactive)
inhibition [12, 43]: -8.02%
inhibition [12, 44]: -11.2%
inhibition ([13]; at 0.5 µM): 6.42% (inactive)
inhibition [13, 45]: 24.4%
inhibition ([13]; cisplatin combination, at 5 µM): 33.2%
inhibition [13, 46]: 4.47%
inhibition ([13]; single agent, at 5 µM): 25.9%
inhibition ([14]; at 0.5 µM): 1.38% (inactive)
inhibition ([14]; cisplatin combo, at 5 µM): 4.72%
